From PubChem BioAssay
A3G deaminase: APOBEC3G DNA deaminase inhibitors, primary screen, biochemical, fluorescence, single-stranded DNA substrate, uHTS. inhibition, % at 20 µM. 330,000 compounds, 0.28% hits. AID 493012, 2011. recombinant A3G, ssDNA deamination FAM/TAMRA fluorescence;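 active = inhibition of at least 40% at 20 µM, with no more than 30% in the related APOBEC3A deaminase screen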;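 also: plate controls were DMSO wells with A3G for no effect and wells lacking A3G enzyme for full effect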
GRK2 inh: compounds blocking aptamer binding on GRK2 – biochemical, human GRK2, bead flow cytometry, HTS, primary screen; Beta-adrenergic receptor kinase 1 (Homo sapiens), P25098; FAM-aptamer displacement from GRK2; inhibition of aptamer binding, % at 10 µM; 330,000 compounds, 0.59% hits; AID 488847, 2010;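 active = inhibition of aptamer binding above 40%, roughly 3 SD of noise, on plates passing a quality check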;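 also: median bead fluorescence of bound FAM aptamer so fluorescent compounds give negative values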
VLA-4 inh: inhibition in human VLA-4 binding assay, primary screen, VLA-4 allosteric modulator project, MLPCN library, flow cytometry, VLA-4 expressing cells; Integrin alpha-4 (Homo sapiens), P13612; ligand binding flow cytometry; inhibition, % (about 7 µM as worked out from the volumes in the protocol); 330,000 compounds, 0.2% hits; AID 2557, 2010; in the data active = inhibition above about 50%
APOBEC3A inh: APOBEC3A ssDNA deaminase inhibitors, primary screen, selectivity assay for APOBEC3G inhibitor project, biochemical, FAM/TAMRA oligo cleavage fluorescence; recombinant A3A, FAM/TAMRA ssDNA deamination fluorescence; inhibition, % at 20 µM; DNA dC->dU-editing enzyme APOBEC-3A (Homo sapiens), P31941; 330,000 compounds, 0.41% hits;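 active = at least 40% inhibition at 20 µM here, with at most 30% in a related deaminase screen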;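 also: plate controls were A3A with DMSO for no effect and wells lacking A3A enzyme for full effect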
Target sequence (P31941 whole entry, looked up): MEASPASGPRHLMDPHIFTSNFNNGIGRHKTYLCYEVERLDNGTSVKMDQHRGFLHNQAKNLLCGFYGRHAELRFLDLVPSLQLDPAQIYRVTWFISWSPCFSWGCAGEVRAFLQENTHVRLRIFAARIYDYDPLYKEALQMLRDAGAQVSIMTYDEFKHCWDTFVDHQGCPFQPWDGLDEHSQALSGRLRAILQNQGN
GRK2 inh confirm: GRK2 aptamer-displacing inhibitors, retest, confirmation, biochemical, cherry pick 1, bead flow cytometry | shares compounds with GRK2 inh | bead-bound GRK2, FAM-aptamer displacement | aptamer displacement, % at 10 µM | 2,000 compounds, 4% hits | AID 504451, 2011;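 active = aptamer displacement above 40%, near three times the noise of non-fluorescent compounds, on plates passing quality checks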;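 also: negative values mostly reflect intrinsic compound fluorescence rather than true enhancement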
Aptamer quench 1: quenches fluorescent RNA aptamer, GRK2 hit artifact; Fluorescent RNA aptamer beads, quenching, flow cytometry; stronger effect = higher value; 110 tested, under 10 active; AID 504521; fluorescence change (kMESF span), kMESF (no concentration beside the values); shares compounds with GRK2 inh;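 active = compounds whose bead fluorescence drops by more than 37 kMESF across the dose range, marking them as dye quenchers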
Aptamer quench SP: quenches fluorescent RNA aptamer, GRK2 hit artifact | shares compounds with GRK2 inh | Carboxyfluorescein RNA aptamer on beads, flow cytometry quenching; stronger effect = lower value | fluorescence response (% of DMSO), % at 10 µM | 2,000 tested, under 10 active;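 active = compounds that quench the bead-bound fluorescent RNA probe, cutting fluorescence to under half of the solvent control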;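 also: counterscreen run without GRK2 so only probe quenching by compound is measured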
GRK2 confirm 2: GRK2 aptamer-displacing inhibitors, hit retest, confirmation, biochemical, cherry pick 2, bead flow cytometry. bead-bound GRK2, FAM-aptamer displacement. shares compounds with GRK2 inh. 360 tested, under 10 active. inhibition of aptamer binding, % at 10 µM;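 active = inhibition of aptamer binding above 40%, about triple the noise seen with nonglowing compounds, on plates passing quality control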;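 also: negative values mostly come from compounds that fluoresce themselves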
FAM quench CP2: quenches fluorescent RNA aptamer, GRK2 hit artifact | shares compounds with GRK2 inh | AID 588494 | 360 tested, under 10 active | fluorescence response vs DMSO, % at 10 µM | carboxyfluorescein RNA aptamer beads, flow cytometry quenching; stronger effect = lower value;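 active = response vs DMSO under 50%, meaning signal dropped by over half, treated as fluorescence quencher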;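 also: labelled aptamer on streptavidin beads without GRK2 as a quench counter-screen; 100% = bead fluorescence of DMSO wells and lower means quenching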
Starred values were filed as active, the others as inactive; nt = no result given. Hits are enriched below; roughly 1.4% of the tested compounds scored in any of these assays.

SMILES	A3G deaminase	GRK2 inh	VLA-4 inh	APOBEC3A inh	GRK2 inh confirm	Aptamer quench SP	others
CCOC(=O)/C=C1\SCC(=O)N1CC(=O)NCc1ccc(OC)c(OC)c1	-10	95*	4	-5	1	98
Oc1nc(Nc2ccccc2)sc1/C=C1\C=Nc2ccccc21	-5	45*	-4	0	-1	98
Cc1ccc(NC(=O)c2noc3c2CCCCC3)cc1C	-8	100*	-2	4	0	99
COCCOC(=O)C1=C(C)Nc2ncnn2C1c1ccc(F)cc1 (stereo not drawn)	-2	1	9	-1	nt	nt
COc1ccc(CCN2CC(C(=O)N(C)CCOc3ccccc3)CCC2=O)cc1 (stereo not drawn)	-3	0	-121	-4	2	96
O=C(CSc1nncs1)N1CCN(C(=O)c2ccco2)CC1	-3	81*	-2	3	-1	100
Cn1c(=O)[nH]c(=O)c2c1nc(SCC(=O)O)n2CCOc1ccccc1	-7	0	-1	-4	1	96
Cc1cc(C)n2nc(C(=O)OCC(=O)c3cc(C)n(C)c3C)nc2n1	25	41*	-31	35	26	100
O=C(CN(Cc1ccccc1)S(=O)(=O)c1ccc(S(=O)(=O)N2CCOCC2)cc1)Nc1ccccc1	0	52*	-6	2	0	101
Cc1cc(C)cc(N2C(=O)CC(Sc3nnnn3-c3ccccc3)C2=O)c1 (stereo not drawn)	-5	0	17	2	nt	nt
COc1cc(C(=S)N2CCCCC2)ccc1OCC(=O)Nc1ccccc1Cl	-7	1	23	-1	nt	nt
NC(=O)C(=O)N/N=C/c1cccc(C(F)(F)F)c1	0	61*	4	-3	0	101
OCCN(Cc1ccccc1)CC1CCCCC1	-3	3	12	-1	nt	nt
COc1cc(C(=O)NCCCN2CCCC2=O)cc(OC)c1OC	-7	94*	0	-4	1	100
CNC(=O)COC(=O)Cc1ccc(Cl)cc1	-4	0	-1	1	nt	nt
COc1cc(OC)cc(C(=O)NCc2ccc3c(c2)cc(C)n3C)c1	-9	82*	-10	-1	3	98
CC(C)CCN(C(=O)Cc1ccccc1F)c1c(N)n(Cc2ccccc2)c(=O)[nH]c1=O	-8	0	6	-1	nt	nt
O=C(O)CCN1C(=O)c2ccc(NC(=O)c3cccs3)cc2C1=O	-6	4	1	-7	nt	nt
Cc1nnc(SCCCN2C(=O)c3ccccc3C2=O)o1	-4	15	3	-5	-5	102
COc1ccccc1NC(=O)c1ccccc1Oc1ccccc1	-8	41*	-3	-6	0	92
COc1ccccc1CN1CC(C(=O)NCc2cc(F)cc(C(F)(F)F)c2)CCC1=O (stereo not drawn)	-3	89*	-112	-2	-3	96
O=C(Oc1ccc(Cl)c2cccnc12)N1CCCCC1	-5	0	6	-5	nt	nt
